# D2 antagonist: HTS Assay for Allosteric Antagonists of the Human D2 Dopamine Receptor: Primary Screen for Antagonists | D(2) dopamine receptor (Homo sapiens), P14416 | HEK293 TREx D2 cells, calcium flux, dopamine EC80 | inhibition, % at 10 µM | 340,000 tested, 2% active | AID 485344, 2010; in the data active = inhibition above about 30%; inactive = below that, where a call was filed; also: 0% is about no effect
# Target sequence (P14416 whole entry, looked up): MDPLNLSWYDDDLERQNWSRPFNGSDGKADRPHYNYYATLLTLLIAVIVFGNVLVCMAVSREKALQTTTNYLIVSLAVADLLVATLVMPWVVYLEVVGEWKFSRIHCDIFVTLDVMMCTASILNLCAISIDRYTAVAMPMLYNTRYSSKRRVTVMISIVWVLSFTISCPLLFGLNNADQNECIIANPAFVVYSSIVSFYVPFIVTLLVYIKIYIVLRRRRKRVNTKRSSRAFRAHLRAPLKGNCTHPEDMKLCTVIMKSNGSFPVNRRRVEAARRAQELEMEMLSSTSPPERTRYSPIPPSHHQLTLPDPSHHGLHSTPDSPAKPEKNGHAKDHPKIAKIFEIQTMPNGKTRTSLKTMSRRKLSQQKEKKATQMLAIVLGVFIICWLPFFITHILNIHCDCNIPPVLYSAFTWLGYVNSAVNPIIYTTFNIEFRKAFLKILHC
#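 Tetracycline-induced HEK293 TREx cells expressing D2 receptor forced-coupled to calcium signalling, loaded with no-wash calcium dye. Compounds added and calcium flux read 180 s, then dopamine added at EC80 and read a further 180 s.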
# D2 ag-1: HTS Assay for Allosteric Agonists of the Human D2 Dopamine Receptor: Primary Screen for Agonists; D(2) dopamine receptor (Homo sapiens), P14416; AID 485358, 2010; activation, % at 2 µM; 340,000 tested, 0.53% active; HEK293 T-REx D2 cells, calcium flux agonist mode;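 active = activation over 3 SD above normal in the single-dose calcium agonist read, cut at about 30% in these data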; also: 0% is about no effect
#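 Agonism scored from kinetic calcium signal (1 read/sec, 180 s) following compound pin transfer, after a 10 s baseline. Cells: HEK293 Trex line expressing inducible D2 receptor coupled to calcium, dye-loaded after overnight culture at 30 C.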
# D2 ag-2: Beta-Arrestin HTS for Positive Allosteric Modulators of the Human D2 Dopamine Receptor: Agonists. D(2) dopamine receptor (Homo sapiens), P14416. DiscoveRx PathHunter D2 beta-arrestin, luminescence, 90 min; 100% = 57 uM dopamine signal. activation, % (test concentration not listed). 360,000 tested, 0.084% active; in the data active = activation above about 40%; inconclusive = between about 15% and that limit
#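 Agonist mode: compounds alone added to overnight-plated D2 PathHunter cells for 90 min at 37 C, with 57 uM final dopamine (EC100) defining full response. Beta-arrestin recruitment detected by chemiluminescent reagent, read after 1 h at ambient temperature.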
# D2 PAM-1: HTS Assay for Positive Allosteric Modulators of the Human D2 Dopamine Receptor: Primary Screen for Potentiators | D(2) dopamine receptor (Homo sapiens), P14416 | HEK293 T-REx D2, calcium flux, EC20 dopamine potentiation | potentiation, % at 10 µM | 340,000 tested, 0.34% active | AID 485347, 2010;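 active = potentiation over 3 SD above the plate norm, cut at about 30% in these data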; also: 0% is about no effect
#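 Tetracycline-induced Hek293 Trex D2 cells, force-coupled to calcium, loaded with no-wash calcium dye. Compound added with 180 s kinetic read for agonism, then EC20 dopamine and a further 180 s read for potentiation.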
# D2 PAM-2: Beta-Arrestin HTS for Positive Allosteric Modulators of the Human D2 Dopamine Receptor: Potentiators | D(2) dopamine receptor (Homo sapiens), P14416 | potentiation, % (test concentration not listed) | 360,000 tested, 0.23% active | DiscoveRx D2 beta-arrestin cells, luminescence, 90 min; 100% = 57 uM dopamine signal | AID 624464, 2012; in the data active = potentiation above about 50%; inconclusive = mostly about 30% to 49%
#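 D2 cells co-treated with compound plus 50 nM dopamine (EC20) for 90 min at 37 deg C to detect potentiation. Beta-arrestin recruitment was read as enzyme-fragment luminescence after 1 h at ambient temperature. Full response was set by 57 uM dopamine.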
# An asterisk follows results filed as active; ? = inconclusive; . = no result given. This is a sample that favours compounds with a hit; in the whole collection about 2.4% have one here.
SMILES,D2 antagonist,D2 ag-1,D2 ag-2,D2 PAM-1,D2 PAM-2
Cc1ccc(NC(=O)CS(=O)(=O)c2cn(C)c3ccccc23)c(C)c1,16,-1,-1,8,-5
Cc1ccc(/C=N/NC(=O)c2cccs2)cc1[N+](=O)[O-],35*,-1,-1,-1,-14
O=C(NC1CCCCCC1)C1CCN(C(=O)N2CCOc3ccccc32)CC1,.,-1,.,-2,.
c1cc(CNc2ccc3c(c2)OCCO3)ccn1,-7,2,0,31*,15
CCc1nc(SCC(=O)Nc2cc(C)ccc2OC)c2c(C)c(C)sc2n1,44*,0,1,5,0
NNc1ncnc2c1cnn2-c1ccccc1,31*,0,-4,6,-7
Nc1nccc(-c2ccc(-n3cccc3)cc2)n1,-6,0,-1,50*,-8
Cc1cc2ncn(/N=C/c3ccc([N+](=O)[O-])s3)c2cc1C,1,3,13,13,71*
C=C1C(=O)C=C[C@]2(C)C[C@@H]3OC(=O)[C@](C)(O)[C@H]3C[C@@H]12,37*,0,-2,-5,-9
CCCCCCNCc1ccc(Br)cc1,30*,0,-2,-21,-27
CCOCCCNCc1ccc(OC)c(OC)c1,36*,-1,-1,-6,-13
Cc1c(C(=O)N2CCCC2)oc2c1-c1nn(CC(=O)NCCCOC(C)C)cc1CC2,35*,0,?,2,-15
O=C(Cc1ccccc1)NN1C(=O)/C(=C/c2ccccc2C(=O)O)SC1=S,31*,-1,-4,-2,-4
COc1ccc(Br)cc1/C=N/NC(=O)CNC(=O)/C=C/c1ccccc1,76*,0,-2,-26,-41
COc1ccc(C(CNC(=O)c2cc(F)c(F)c(F)c2F)N2CCOCC2)cc1 (stereo unspecified),40*,-1,-3,-5,-11
CC(C(=O)N1CCc2ccccc21)N(C)CC(=O)Nc1cccc(F)c1 (stereo unspecified),39*,5,-2,-22,-34
COc1cccc(N2CCN(Cc3cc(=O)oc4cc(C)ccc34)CC2)c1,.,0,.,3,.
Cc1ccc2c(cnn2C(=O)CCCC(=O)NCc2ccc(Cl)cc2)c1,9,0,-6,4,-8
CCOC(=O)N1CCc2c(sc3c2c(=O)n(-c2ccc(Cl)cc2)c(=O)n3CC(C)C)C1,.,1,.,11,.
O=C(N/N=C/c1ccsc1)c1ccccn1,39*,0,-5,-9,-5
O=C(CN1C(=O)c2ccccc2C1=O)N1CCCCC1,-14,1,-4,3,-1
C/C(CCN1CCCCc2nc(C)c(C)cc21)=N\O[C@H](C)c1cn([C@H](CO)Cc2ccccc2)nn1,-2,-1,.,2,.
COc1ccc(CCNC(=O)NC2CCCCC2)cc1,31*,0,-1,5,1
CC(C)Cn1c(CCCNC(=O)c2ccc(F)cc2)nc2ccccc21,31*,-2,-2,-26,-9
O=C(CSc1nnc(-c2ccccc2)o1)c1ccc2c(c1)OCCO2,3,0,0,6,-5
SMILES,D2 antagonist,D2 ag-1,D2 ag-2,D2 PAM-1,D2 PAM-2
CCOc1ccc(C(=O)Nc2ccccc2OCc2cc(=O)n3ccccc3n2)cc1,.,0,.,6,.
O=C(C1CCCCC1)N(Cc1ccccc1)c1ccccn1,-18,0,2,-2,-8
N#Cc1c(Sc2ncc(C(F)(F)F)cc2Cl)nsc1C/C=N\OCc1c(F)cccc1Cl,-4,1,2,2,58*
CCN(CC)C(=O)C1=C(C)Nc2nc3ccccc3n2C1c1ccc(Br)cc1 (stereo unspecified),.,.,.,20,.
CC(C)N(C(=O)CN1C(=O)C(=O)c2ccccc21)c1ccccc1,36*,2,-3,0,-2
O=C(O)Cn1nc(N2CCN(c3ccccc3)CC2)ccc1=O,.,0,.,2,.
COc1cccc(NC(=O)C2CC(=O)N(Cc3ccco3)C2)c1 (stereo unspecified),37*,1,-6,-1,-1
O=C(C1=C(O)C(=O)N(c2nc3ccc(Cl)cc3s2)C1c1ccco1)c1ccco1 (stereo unspecified),8,-1,1,19,-3
CCOc1ccc(CCNC(=O)CCCc2nnc3n(CC)c(=O)c4sccc4n23)cc1OCC,.,0,.,-2,.
O=C(NCCCNC(=O)c1c(F)cccc1F)c1c(F)cccc1F,-3,0,-1,4,-8
Cc1cc(C)n2nc(SCc3nnc(-c4ccccc4Br)o3)nc2n1,-8,2,-3,44*,-1
O=C(Cn1c(=O)n(-c2ccccc2)c(=O)c2ccc(C(=O)NCc3ccc4c(c3)OCO4)cc21)Nc1ccc(Br)cc1F,.,1,.,-3,.
CC(=O)c1cccc(N(C(=O)Cn2nnc3ccccc32)C(C(=O)NCc2ccccc2)c2ccc(F)cc2)c1 (stereo unspecified),.,.,.,11,.
CCOc1cccc(N2CCN(CCNC(=O)Nc3ccc(C)cc3)CC2)c1C,44*,3,-4,-19,-2
C/C=C/c1ccc(OCCCCN2CC(C)CC(C)C2)c(OC)c1 (stereo unspecified),38*,0,-4,-25,-16
CC(C)Oc1ccc(CN2CCc3nc(Nc4ccc5c(c4)OCCO5)ncc3C2)cc1,.,2,.,6,.
Cc1ccc(NC2=C/C(=N/S(=O)(=O)c3cccs3)c3ccccc3C2=O)cc1,-20,0,14,4,58*
Cc1cccc(CCNC(=O)c2ccc3c(c2)nc2n3CCCCC2)c1,.,.,.,0,.
O=C(Nc1cccs1)Nc1ccccc1Cl,-1,0,-1,-5,-6
Nc1ccc2c(c1)Cc1cc([N+](=O)[O-])ccc1-2,13,47*,-7,-8,-12
CC(C)c1ccc(NC(=O)CSc2nc(=O)n(Cc3cccnc3)c3c2CCC3)cc1,.,0,.,1,.

# Screening results from PubChem.
